For 18 compounds, Potency and outcome results are on record in PubChem BioAssay (Tox21).

Unmarked numbers belong to inactive results. Results filed as inconclusive are left out. Activity calls are given as the source filed them. Unless noted, calls follow the shape of the dose curve; as a rule, active = well fitted curve in the direction sought with a large enough effect in the repeat runs; inconclusive = weak or mixed curves; inactive = no such curve, though single readings can be large; an effect the other way counts as inactive or inconclusive.

The nature of experiment [1]: qHTS assay for small molecule agonists of the p53 signaling pathway (AID 651631; calls by dose curve; also: nearly all actives have a fitted effect of over 15% in size; also: potency is read from the fitted curve at half-maximal effect). The method in brief: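 p53RE-bla HCT-116 cells; compounds 16 h, 37 °C; LiveBLAzer B/G FRET substrate 2 h RT; fluorescence intensity read-out, qHTS format.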
Background: qHTS replaces the single test concentration by a dilution series.

Experiment [2] can be described thus: qHTS assay for small molecules that induce genotoxicity in human embryonic kidney cells expressing luciferase-tagged ATAD5 (AID 651632). Also: nearly all actives have a fitted effect of over 15% in size. In a few lines: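 A rise in luciferase signal from ATAD5-tagged HEK293T cells marks genetic stress. Cells were exposed to compounds for 16 hr at 37C, 5% CO2, then luciferase was quantified after a 30 min room-temperature incubation with Amplite.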

Experiment [3] can be described thus: qHTS assay for small molecule agonists of the p53 signaling pathway - cell viability (AID 651633; calls by dose curve; also: nearly all actives have a fitted effect of over 30% in size; also: potency is read from the fitted curve at half-maximal effect). The method in brief:
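p53RE-bla cells, seeded at 4,000 per well and rested 5 h at 37 C/5% CO2, received compounds in DMSO for 16 h at 37 C. CellTiter-Glo was then added, and luminescence was read after 30 min at room temperature to gauge cytotoxicity.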

Experiment [4] is described as follows: qHTS assay for small molecules that induce genotoxicity in human embryonic kidney cells expressing luciferase-tagged ATAD5 - cell viability (AID 651634; calls by dose curve; also: nearly all actives have a fitted effect of over 25% in size). The method in brief:
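Cytotoxicity counter-readout: after 15.5 hr compound treatment at 37C, live-cell protease activity in ATAD5-luciferase HEK293T cells measured by CellTiter-Fluor fluorescence, 30 min development at 37C.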

The nature of experiment [5]: qHTS assay for small molecule disruptors of the mitochondrial membrane potential - cell viability (AID 720634; calls by dose curve;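 also: human HepG2 liver cancer cells; series mostly up to about 83 µM; nearly all actives have a fitted effect of over 20% in size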). In a few lines: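 Cytotoxicity was quantified from ATP content by CellTiter-Glo luminescence in the same wells as the MMP dye read-out. HepG2 (2,000 cells/well) were plated overnight and exposed to compounds for 1 hr at 37 C.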
Experiment [6] in a line: qHTS assay to test for compound auto fluorescence at 590 nm (red) in HepG2 cells (AID 720674). In a few lines: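 Intrinsic compound fluorescence in the red window (Ex/Em 540/590 nm) is measured in attached HepG2 cells exposed for 1 hr, DMSO vehicle as baseline, benchmarked to Rose Bengal sodium.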
Experiment [7] can be described thus: qHTS assay to test for compound auto fluorescence at 535 nm (green) in HepG2 cells (AID 720675).
Experiment [8] is described as follows: qHTS assay to test for compound auto fluorescence at 460 nm (blue) in HEK293 cells (AID 720678). In a few lines:
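Cells were seeded and left to adhere for 4-5 hr at 37C. Compounds were then pin-transferred. After an overnight incubation at 37C under 5% CO2, intrinsic fluorescence at 405/460 nm was measured and referenced to triamterene.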

The nature of experiment [9]: qHTS assay to test for compound auto fluorescence at 590 nm (red) in HEK293 cells (AID 720679). In a few lines:
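Each well held 2,000 HEK293 cells in medium containing 10% dialyzed FBS. Following 4-5 hr attachment at 37C, 23 nL test compound or DMSO was added; plates sat overnight, and red fluorescence (540/590nm) was recorded.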

Experiment [10] can be described thus: qHTS assay for small molecule disruptors of the mitochondrial membrane potential (AID 720635). Also: potency is read from the fitted curve at half-maximal effect. In a few lines:
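HepG2 cells (2,000/well) attached overnight at 37C, then took compound for 1 hr at 37C, 5% CO2. Mito-MPS dye was added for 30 min; fluorescence was read at 490/535 nm (monomers) and 540/590 nm (aggregates).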

For the compound `CCCCCCCCCCCCSC#N`, the Potency entry in [1], in experiment [2], in [3], in [4], in experiment [5] and in [8] was “inactive” in each case. For the same compound, the compound was classed as inactive in [6], in experiment [7] and in experiment [9].
In the case of `COC(=O)/C=C/C(C)=C\C=C\C(C)=C\C=C\C=C(C)\C=C\C=C(C)\C=C\C(=O)O`, the Potency entry in [1], in experiment [2], in [3], in experiment [4], in experiment [5] and in [8] was “inactive” in each case. In addition, the result in experiment [6], in [7] and in experiment [9] was inactive.
Take `Clc1cc(Cl)c2c(c1)N=C1CCCCCN1C2`: the Potency entry in [1], in experiment [2], in experiment [3], in experiment [4], in experiment [5] and in [8] was “inactive” throughout. The compound was classed as inactive in experiment [6], in experiment [7] and in experiment [9].
Regarding `Cc1cc(C)c(C)c(O)c1`, the Potency result in experiment [1], in experiment [2], in [3], in experiment [4], in [5] and in experiment [8] was “inactive” in each case. Moreover, the call in experiment [6], in experiment [7] and in [9] was inactive.
`CO[C@@H]1[C@@H](O[C@@H]2O[C@H](C)[C@@H](O[C@H]3C[C@@](C)(O)[C@@H](O)[C@H](C)O3)[C@H](N(C)C)[C@H]2O)[C@@H](CC=O)C[C@@H](C)[C@@H](O[C@@H]2CC[C@H](N(C)C)[C@@H](C)O2)/C=C/C=C/C[C@@H](C)OC(=O)C[C@H]1OC(C)=O`: the Potency result in [1], in experiment [2], in experiment [3], in experiment [5], in [10] and in experiment [8] was “inactive” in each case. Also, the compound was classed as inactive in [6], in experiment [7] and in [9].
As to `CC(C)(C)N`, the Potency entry in [1], in experiment [2], in experiment [3], in experiment [5], in experiment [10] and in [8] was “inactive” in each case. Moreover, the call in experiment [6], in experiment [7] and in experiment [9] was inactive.
Consider `CCCCOC(=O)CC#N`, for which the Potency entry in experiment [1], in [2], in [3], in experiment [4], in [5] and in [8] was “inactive” each time. Further, the outcome in [6], in experiment [7] and in [9] was inactive.
As for `O=C(O)c1ccc2cc(O)ccc2c1`, the Potency entry in experiment [1], in experiment [2], in [3], in [4], in [5] and in experiment [8] was “inactive” in each case. Also, the compound was classed as inactive in experiment [7] and in [9].
Turning to `Cc1cc(N)n(-c2ccccc2)n1`, the Potency entry in [1], in [2], in [3], in [4], in experiment [5] and in experiment [8] was “inactive” in each case. The compound was called inactive in experiment [6], in [7] and in experiment [9].
On to `Sc1nc(S)nc(S)n1`, for which the Potency result in experiment [1], in [2], in [3], in experiment [4], in experiment [5] and in experiment [8] was “inactive” each time. The call in experiment [6], in [7] and in experiment [9] was inactive.
In the case of `O=C(O)c1ccncc1`, the Potency entry in [1], in experiment [2], in experiment [3], in experiment [4], in experiment [5] and in experiment [8] was “inactive” each time. The outcome in experiment [6], in experiment [7] and in experiment [9] was inactive.
For the compound `CCc1cnc(C(=O)O)c(C(=O)O)c1`, the Potency entry in experiment [1], in experiment [3], in [4], in experiment [5], in experiment [10] and in experiment [8] was “inactive” throughout. In addition, the compound was called inactive in [7] and in experiment [9].
Turning to `FC1(F)C(F)(F)C(F)(F)C2(F)C(F)(C1(F)F)C(F)(F)C(F)(F)C1(F)C(F)(F)C(F)(F)C(F)(F)C(F)(F)C12F` (configuration not stated), the Potency result in [1], in experiment [2], in experiment [3], in experiment [5] and in experiment [8] was “inactive” each time. In addition, the result in experiment [7] and in experiment [9] was inactive.
With `Cc1c(Cl)cccc1Nc1ccccc1C(=O)O`, the Potency in [1] is 21.1 µM (active); in experiment [3], 18.8 µM (active); in experiment [10], 11.9 µM (active). Also, the Potency entry in [4], in experiment [5] and in experiment [8] was “inactive” throughout. In addition, the call in [6], in experiment [7] and in [9] was inactive.
`Cc1ccc(NC(=O)c2ccc(CN3CCN(C)CC3)cc2)cc1Nc1nccc(-c2cccnc2)n1`: the Potency entry in [1], in experiment [3], in [5] and in experiment [8] was “inactive” each time. The Potency in experiment [10] is 2.11 µM (active). The result in [6], in experiment [7] and in experiment [9] was inactive.
Consider `[O-][n+]1ccc(Cl)cc1`, for which the Potency result in experiment [1], in experiment [3], in [4], in experiment [5] and in experiment [8] was “inactive” each time. The result in experiment [7] and in [9] was inactive.
Turning to `CC(CCl)OC(C)CCl` (configuration not stated), the Potency entry in experiment [1], in [4], in experiment [5], in experiment [10] and in [8] was “inactive” in each case. Besides, the call in experiment [7] and in [9] was inactive.
Take `Nc1ncnc2c1ncn2[C@@H]1O[C@H](CO)[C@@H](O)[C@H]1O`: the Potency result in [1], in experiment [3], in [4], in experiment [5] and in experiment [8] was “inactive” in each case. In addition, the compound was called inactive in experiment [6], in experiment [7] and in experiment [9].
